Results with a measured potency or affinity are listed apart.

The test system of the assay is Klebsiella pneumoniae. The following applies: Concentration 32 ug.mL-1;; ASSAY_TEST Inhibition of Bacterial Growth; detection method Absorption (OD600); MEDIA CAMHB; plate type 384well; NBS; CORNING #3640; time 18 hr.
The Inhibition is the relative decrease from the control value, in per cent. On to `Cc1ccc(-c2ccc3nn(CC(=O)N4CCN(c5ccccc5)CC4)c(=O)n3n2)cc1C`, for which the Inhibition worked out at 1.81%.

For the compound `CC(C)CCn1c(=O)c2sccc2n2c(=O)n(Cc3c(F)cccc3Cl)nc12`, the Inhibition was determined as 12.18%.

Regarding `CC(C)c1ccc(N(Cc2ccccc2)S(=O)(=O)c2cccn3cnnc23)cc1`, the Inhibition stood at 5.94%.

On to `O=C(Cn1nc2nc(Nc3ccc(F)cc3)ccn2c1=O)NCc1ccc(F)cc1Cl`, for which the Inhibition worked out at 11.65%.

For the compound `CCOc1ccc(-n2ccn3c(SCC(=O)Nc4ccc(F)cc4F)nnc3c2=O)cc1`, the Inhibition was found to be 15.47%.

Consider `COc1cccc(-n2ccn3c(SCC(=O)c4cccc(Cl)c4)nnc3c2=O)c1`, for which the Inhibition is on record as 6.31%.

In the case of `O=C(Cn1nc2c(Sc3ccccc3)nccn2c1=O)Nc1cc(F)ccc1F`, the Inhibition was -2.16%.

Turning to `O=c1c2sccc2n2c(=O)n(Cc3cccc(Br)c3)nc2n1Cc1cccs1`, the Inhibition is -22.43%.

As for `CCCCNC(=O)Cn1nc2n(Cc3ccco3)c(=O)c3sccc3n2c1=O`, the Inhibition stood at 5.33%.

For `O=C(CSc1nnc2c(=O)n(-c3ccc(Br)cc3)ccn12)Nc1ccc(F)cc1`, the Inhibition was 8.05%.

For `COc1ccc(-c2cc3c4nn(CC(=O)NCc5ccc(Cl)cc5)c(=O)n4ccn3n2)cc1`, the Inhibition is given as 20.18%.

As for `CC(C)c1nnc2c(SCC(=O)Nc3ccccc3C(F)(F)F)nc3ccccc3n12`, the Inhibition came out at 13.6%.

Regarding `CCCCOc1ccc(-c2cc3c4nnc(SCC(=O)Nc5ccc(F)cc5)n4ccn3n2)cc1`, the Inhibition is reported as 3.87%.

Take `CCCCOc1ccc(-c2cc3c4nnc(SCC(=O)NCc5ccc(OC)cc5)n4ccn3n2)cc1`: the Inhibition is 6.37%.

On to `COc1cccc(Oc2nccn3c(=O)n(CC(=O)NCc4ccc(SC)cc4)nc23)c1`, for which the Inhibition stood at 15.38%.

As for `CCCCOc1ccc(-c2cc3c4nnc(SCC(=O)Nc5ccc(C)c(F)c5)n4ccn3n2)cc1`, the Inhibition is 6.88%.

Take `Cc1ccc(Oc2nccn3c(=O)n(CC(=O)Nc4cccc(Br)c4)nc23)cc1`: the Inhibition is 11.55%.

Regarding `COC(=O)c1ccc(NC(=O)Cn2nc3nc(N4CCCCCC4)ccn3c2=O)cc1`, the Inhibition was 12.29%.

Take `Cc1cc(C)cc(Oc2nccn3c(=O)n(CC(=O)Nc4cccc(Cl)c4)nc23)c1`: the Inhibition amounted to 0.09%.

With `COc1ccc(NC(=O)Cn2nc3c(Oc4cccc(OC)c4)nccn3c2=O)cc1`, the Inhibition came out at 3.68%.

For `CCOc1ccc(-n2ccn3c(SCC(=O)Nc4ccc(Cl)cc4)nnc3c2=O)cc1`, the Inhibition came to 5.78%.

Regarding `COc1ccc(-c2cc3c4nn(CC(=O)Nc5ccc(C)c(F)c5)c(=O)n4ccn3n2)cc1`, the Inhibition was found to be 3.92%.

Regarding `O=S(=O)(c1ccc2nncn2c1)N(Cc1cccc(Cl)c1)c1ccccc1`, the Inhibition was found to be 4.69%.

With `CCOC(=O)c1ccccc1NC(=O)Cn1c(=O)c2nnc(C(C)C)n2c2ccccc21`, the Inhibition is given as 12%.

As for `CCc1nnc2c(S(=O)(=O)N(Cc3cccc(OC)c3)c3ccccc3)cccn12`, the Inhibition is recorded as 11.28%.

Turning to `Cc1ccc(C)c(CN(c2cccc(Cl)c2)S(=O)(=O)c2cccn3c(C)nnc23)c1`, the Inhibition is on record as 5.81%.

With `CCOc1ccc(-n2ccn3c(SCC#N)nnc3c2=O)cc1`, the Inhibition was found to be 5.38%.

Take `CC(C)c1ccc(NC(=O)Cn2nc3c(Sc4ccccc4)nccn3c2=O)cc1`: the Inhibition is listed as -10.24%.

Turning to `CCCc1nnc2c(=O)n(CC(=O)Nc3ccc(Br)cc3F)c3ccccc3n12`, the Inhibition is listed as -10.52%.

As to `COc1ccccc1N1CCN(C(=O)CSc2nc3ccccc3n3cnnc23)CC1`, the Inhibition worked out at 8.29%.

Consider `COc1ccc(-c2cc3c4nnc(SCC(=O)NCc5ccccc5Cl)n4ccn3n2)cc1`, for which the Inhibition stood at 6.77%.

For `CCOC(=O)c1ccc(NC(=O)Cn2nc3ccc(C(=O)Nc4cccc(C)c4)cn3c2=O)cc1`, the Inhibition stood at 6.83%.

As to `Cc1ccc(NC(=O)Cn2nc3ccc(SC(C)(C)C)nn3c2=O)cc1Cl`, the Inhibition is reported as 12.42%.

For `Cc1c(Cl)cccc1-n1ccn2c(=O)n(Cc3ccc(Cl)cc3)nc2c1=O`, the Inhibition stood at 2.87%.

For `Cc1cc2nn(CC(=O)Nc3ccc4c(c3)OCCO4)c(=O)n2c(Nc2ccccc2C)n1`, the Inhibition worked out at 6.73%.

Regarding `Cc1cc(C)cc(Oc2nc3ccccc3n3c(=O)n(CC(=O)Nc4ccc5c(c4)OCO5)nc23)c1`, the Inhibition was determined as 6.8%.

On to `CCc1nnc2c(S(=O)(=O)N(Cc3cc(F)cc(F)c3)c3cccc(F)c3)cccn12`, for which the Inhibition is 12.81%.

Take `CCOC(=O)C1CCCN(C(=O)Cn2nc3n(CC(C)C)c(=O)c4sccc4n3c2=O)C1` (centres undefined): the Inhibition is on record as 8.18%.

For `Cc1ccc(NC(=O)Cn2nc3c(Oc4ccccc4)nccn3c2=O)c(Br)c1`, the Inhibition is listed as -5.15%.

Source of the values: ChEMBL document CHEMBL4513146, “CO-ADD screening of Karazin Kharkiv National University (Ukraine) compounds”.
